In article PMC5540273 (PLoS ONE, 2017):
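Note: kd values determined as follow-up on hits from a single-replicate KINOMEscan panel screen.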

`CNc1nccc(-c2c(-c3ccc(F)cc3)ncn2CCCN2CCOCC2)n1` [SB-222516] gave a Kd (PAK2) of over 10 µM.
`CCCc1ccc(S(=O)(=O)NC2CCN(c3ccnc(Nc4ccc(OC)cc4)n3)C2)cc1` (centres unmarked) [GSK1379737] gave a Kd (PAK3) of over 10 µM.
For `Oc1ccc2ncnc(Nc3ccc(OCc4ccccc4)cc3)c2c1` [GI262866], the Kd (PAK3) was over 10 µM.
In the case of `Cc1ccc(C)c(NC(=O)NCCNc2ccnc(Nc3ccc(F)cc3)n2)c1` [GSK1379878], the Kd (PAK6) is reported as over 10 µM.
Compound `c1ccc(-c2ccc3c(-c4ccnc(Nc5ccc6c(c5)OCCO6)n4)cnn3n2)cc1` [GW818941] has a Kd (PAK6) of over 10 µM.
`Cl.Cn1ccc(-c2cccc(Nc3ccnc4cc(-c5nccs5)ccc34)c2)n1` [GW525701] showed a Kd (PAK7) of over 10 µM.
`CC(C)(C)c1ccc(-n2cnc3c(N)ncnc32)cc1` [SKF-97263] was tested, and the Kd (PIK3C2B) was 8.3 µM and the Kd (PIK3CA) was over 10 µM.
With `CSc1nn2c(=O)cc(N3CCOCC3)nc2n1Cc1cccc(Cl)c1Cl` [GSK2347225] the Kd (PIK3C2B) was 0.36 µM and the Kd (PIK3CB) was 0.0008 µM.
`O=c1cc(N2CCOCC2)nc2n(Cc3cccc(Cl)c3)ccn12` [GSK2296823] showed a Kd (PIK3CB) of 0.015 µM.
